Whole data set: some 33,000 sequences, median “e-score” near -0.037, cut for the highest 2% near 0.34. Only a selection was taken, and the highest values are over-represented in it overall.
These sequences were tested against T1, GST-Rok (full length) (Bacillus subtilis subsp. subtilis str. …, UniProt O34857 1-191) (assay: protein binding microarray; Rok is a gene silencer of Bacillus subtilis; high values mean tight binding). Conditions: protein: recombinant; tags: GST (pTH5325, pDEST15-Magic modified); dsDNA, one strand shown.
T1 sequence: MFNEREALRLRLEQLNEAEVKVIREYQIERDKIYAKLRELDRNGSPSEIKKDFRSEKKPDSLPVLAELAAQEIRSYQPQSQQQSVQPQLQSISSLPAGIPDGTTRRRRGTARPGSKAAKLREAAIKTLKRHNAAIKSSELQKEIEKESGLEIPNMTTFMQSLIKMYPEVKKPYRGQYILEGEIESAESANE
Outline: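 Every oligonucleotide joins a 25-mer constant primer to a 35-mer variable part drawn from a de Bruijn sequence of order 10, so each non-palindromic 8-mer appears at least 32 times and each palindromic 8-mer 16 times. The preference for every 8-mer is reported as a unitless, rank-based enrichment score (E-score). This score spans 0.5 for the most favored 8-mer to −0.5 for the most disfavored.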

Row | Sequence | binding signal [E-score]
1 | GTAGAAAC | 0.427
2 | ATGTAGAC | 0.257
3 | CCTAACAG | 0.0291
4 | ATCTATTA | 0.312
5 | GAGATATC | 0.181
6 | GCTAGTGA | 0.0873
7 | CTGACCAC | -0.141
8 | CTCTCTAC | 0.0296
9 | AGTCAAAA | 0.108
10 | ATCGGTCA | 0.0381
11 | TCAACGAA | 0.0593
12 | ACCGTCGA | 0.0177
13 | TACTAGCA | 0.243
14 | ATTCACCC | 0.0731
15 | ATTAACAG | 0.0334
16 | AGATTAAT | 0.346
17 | ACGCCGAC | -0.196
18 | TAGATATA | 0.339
19 | AATGGTAG | 0.398
20 | GCTAGACA | 0.0674
21 | AGTGCGTC | 0.0828
22 | AATATTCC | 0.131
23 | CGATAGTC | -0.0533
24 | AACATTAC | 0.214
25 | AAAATACA | 0.344
26 | AATATGTA | 0.416

Row | Sequence | binding signal [E-score]
27 | ATGTATAC | 0.347
28 | ATACTAAC | 0.199
29 | AATTTATA | 0.435
30 | CAACTAAA | 0.249
31 | GATATACC | 0.291
32 | GTCTACTA | 0.261
33 | GTTATCTA | 0.285
34 | CATATTAA | 0.268
35 | CAATGTAC | 0.263
36 | ACAAGCCT | -0.083
37 | CATGTAGG | 0.116
38 | AACTACGT | 0.306
39 | CAGTAGTC | -0.166
40 | ATGGTACG | 0.183
41 | CTATTGTC | -0.0651
42 | CAATTGTC | -0.0649
43 | CTAGTAGA | 0.404
44 | GGTAGGAC | 0.0568
45 | GTACCTAA | 0.132
46 | CTGCGAGA | -0.11
47 | AACTAATT | 0.32
48 | CAGCTGGA | -0.0564
49 | ATGGACAT | 0.0858
50 | TCTAGTAA | 0.351
51 | AATTACTG | 0.191
52 | ACTATATG | 0.267

Row | Sequence | binding signal [E-score]
53 | ACATATGT | 0.401
54 | CCAGATAG | 0.188
55 | ATAGATTG | 0.316
56 | GCTACAGC | 0.0848
57 | ATTAGATC | 0.293
58 | CCAAATAG | -0.0889
59 | ATAACACG | 0.22
60 | AAGGAATC | -0.0168
61 | GTAGATAA | 0.407
62 | AGTTACTA | 0.345
63 | CCACTAGC | -0.055
64 | GAGTACCA | -0.0678
65 | ACCTTACT | 0.101
66 | ACCGATCC | -0.198
67 | GTAATAGA | 0.257
68 | CCATCTAG | -0.0113
69 | ATAGGTAG | 0.41
70 | ATTCGAAT | 0.342
71 | AACTACTA | 0.474
72 | AAGTAATA | 0.275
73 | TGACTACA | 0.197
74 | AGAGCACA | -0.114
75 | TGAACCCA | -0.0568
76 | AACGTTAG | 0.344
77 | ATTGATCA | 0.101
78 | GTAGACAA | -0.0127

Row | Sequence | binding signal [E-score]
79 | AACTAGTC | 0.206
80 | GCATGTTA | 0.0472
81 | ATCAGCAA | -0.0224
82 | AGTAGTGC | 0.0725
83 | ATTATAGA | 0.353
84 | TAAATTCA | 0.217
85 | GATAATAA | 0.369
86 | GCTGTAGA | 0.0153
87 | CTTCGCCA | -0.129
88 | GGTAACTA | 0.305
89 | CTACATAC | 0.269
90 | CTCTACTA | 0.216
91 | CGCTATTA | 0.211
92 | CCTCAGTA | 0.0795
93 | AGTAGTTC | 0.413
94 | TAAGGTAA | 0.0381
95 | CAAATTAG | 0.21
96 | CTATTTAC | 0.342
97 | GCATGTCA | -0.0408
98 | CTAATCTA | 0.362
99 | CGTCTCTA | -0.15
100 | AGACAACG | -0.0674
101 | ACTAGTCC | 0.108
102 | AGGTTCAT | -0.0409
103 | GGATTGAC | -0.0238
104 | CATAGGGA | -0.158

Row | Sequence | binding signal [E-score]
105 | AAGAATAA | 0.183
106 | GAGCCCAA | -0.192
107 | AAGTGGTA | 0.348
108 | ATATATTC | 0.34
109 | AGCACTGC | -0.181
110 | GTCGCTTA | -0.0639
111 | CTCAGTTC | -0.0174
112 | ATCGTCCA | -0.0609
113 | TAATGGTA | 0.387
114 | ATATTTAG | 0.287
115 | CACTAGAA | 0.224
116 | GAGGCATC | -0.172
117 | GCGCATAC | 0.0802
118 | ATAATTAT | 0.268
119 | CCAATGGG | -0.118
120 | TACATGTA | 0.339
121 | AACATGTA | 0.285
122 | GTATATAA | 0.278
123 | GCTTAGAA | -0.0146
124 | CTAGTATC | 0.241
125 | AGTACTAA | 0.357
126 | ATGGTAGA | 0.444
127 | AATATGCA | 0.304
128 | CTAGTTTA | 0.383
129 | CTGGTAGA | 0.335
130 | AACTACAG | 0.337

Row | Sequence | binding signal [E-score]
131 | CACGCTGA | -0.189
132 | CAATCTAG | 0.285
133 | AACCCAGG | -0.0972
134 | CTTCTACC | 0.327
135 | ACGGTTAG | -0.0112
136 | AGCAAGCG | -0.0451
137 | ACGTGGGC | -0.0245
138 | CCTCCAAC | -0.135
139 | GATCTCAA | -0.162
140 | CTCTTCGC | 0.197
141 | CTAGTTGC | 0.281
142 | CAGCTAGA | 0.0847
143 | TCTATCAA | 0.212
144 | GATGTAGC | 0.0838
145 | AACCGGTA | 0.274
146 | CCGTAGAA | 0.32
147 | GAACTTCA | 0.0379
148 | ATTTATTA | 0.312
149 | ACGTTGGA | -0.0982
150 | CGATACGA | -0.0427
151 | CCGAATTA | 0.235
152 | GTTCTCAA | 0.0738
153 | ATGAGATA | 0.346
154 | GGCTATCA | -0.0678
155 | AGCATGTC | 0.0983
156 | GATAGACA | -0.0476

Row | Sequence | binding signal [E-score]
157 | ATAATGTG | 0.201
158 | GCTAGTAA | 0.294
159 | CAAGCAGC | -0.0674
160 | CGCTGAGC | -0.0254
161 | AATACTCG | 0.085
162 | TACTATGA | 0.228
163 | TAATTATA | 0.385
164 | AAATTACG | 0.194
165 | CCTAGGTA | 0.0506
166 | AGAGACAC | 0.0712
167 | AGGTAGAG | 0.122
168 | ACAGTATA | 0.343
169 | ATTAACCG | 0.0492
170 | ATTTATGG | 0.218
171 | GGCTAGTA | 0.0598
172 | CAGTTCTC | 0.00617
173 | CCAGTATA | 0.235
174 | CACATATA | 0.261
175 | CGCATTAA | 0.0651
176 | TGATGTAA | 0.134

From PMC6212790, “How bacterial xenogeneic silencer rok distinguishes foreign from self DNA in its resident genome”
